Source: the supplement of paper PMC6555819

Tests used:
Experiment in all cases: PBM binding z-score (relative to random genomic background probes); higher = stronger binding; sequences stand for … in GC…GCGATTGACAGCGTAGAATGAAGG
[1] = tested on: RARb homodimer (NR concentration 270 nM)
Outline: (§1)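 Regression normalization was applied to scanned fluorescence from custom Agilent 4×180K protein-binding microarrays. Before scanning, arrays were incubated 1 h with ligand-free nuclear receptor dimers, and binding was detected with antibodies against each partner (one per run). Binding z-scores use the random background probes as reference.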

[2] = tested on: RARg:RXRa (NR concentration 270 nM, RXRa partner concentration 90 nM)
Outline: as §1

[3] = tested on: RARg homodimer (NR concentration 270 nM)
Outline: as §1

[4] = tested on: RXRa DBDmut IVT, anti-RXR (DBD mutation: RXRa K156A/R161A, NR concentration 90 nM)
Outline: as §1

[5] = tested on: RXRa homodimer (NR concentration 180 nM)
Outline: as §1

[6] = tested on: THRa:RXRa (NR concentration 90 nM, RXRa partner concentration 90 nM)
Outline: as §1

[7] = tested on: THRa homodimer (NR concentration 90 nM)
Outline: as §1

[8] = tested on: VDR homodimer (NR concentration 270 nM)
Outline: as §1

Row | Sequence | PBM binding z-score [1] | PBM binding z-score [2] | PBM binding z-score [3] | PBM binding z-score [4] | PBM binding z-score [5] | PBM binding z-score [6] | PBM binding z-score [7] | PBM binding z-score [8]
1 | CGAACGAGGGCATGAGTGGATAGCAAATGCCGAT | 0.496 | 1.27 | 1.61 | 2.02 | 0.916 | 1.04 | -0.129 | 0.792
2 | TCTATTAGATGAAGGGCAACCGACGAGTCCGTTT | 1.1 | 0.508 | 0.672 | 1.4 | 0.961 | 0.13 | -0.334 | 0.972
3 | CCTCGGAGGACAACAGGAGATCAGAGCTGCCAGA | 0.118 | 0.145 | 0.783 | 0.248 | -0.305 | 0.396 | -0.247 | -0.168
4 | CGAACTCGGTCATCCAGGACAGTGAATACATTGA | 1.59 | 2.22 | 2.83 | 0.985 | 0.784 | 2.12 | 0.998 | 1.15
5 | CAAAGTAGGTCACAGAGGTCAAAGTCCGTGCGTA | 5.68 | 7.42 | 8.01 | 3.36 | 8.08 | 4.51 | 2.42 | 6.6
6 | CTCCAAAGGTCGTGCTCAGGTGAGTATACCAAAC | 2.74 | 5.41 | 4 | 2.23 | 5.01 | 4.15 | 1.09 | 0.905
7 | CCCACTGGGCCAAGGTCATTGATCAGTCAAAGCA | 3.19 | 3.57 | 3.06 | 0.687 | 3.2 | 3.3 | 2.16 | 3.07
8 | ATCGAAAGGTCGAAGGTTAGTATACCCACCCGAA | 2.72 | 4.38 | 3.94 | 1.41 | 5.38 | 2.19 | 0.185 | 0.865
9 | GCTGCTAGGTCTGGTTGGTCAGCTAACGGGTACG | 0.178 | -0.569 | -0.564 | -0.198 | -0.753 | -0.722 | -0.243 | -0.214
10 | ATCTCTAGGTAAAGATAGTTCAGTGAGTGCAAAT | 1.5 | 0.634 | 0.838 | 0.341 | 0.157 | 1.1 | 0.522 | 4.13
11 | CCTCGGAGGACAACAGTAGGTCAGAGCTGCCAGA | 2.54 | 1.94 | 2.24 | 0.271 | 0.593 | 1.67 | 0.256 | -0.109
12 | CCTAGTGGGCCATCAGGTCATTGATATCAACGTT | 2.68 | 2.11 | 1.92 | 0.53 | 1.45 | 3.13 | 2.59 | 1.43
13 | ATCTCTCGGTAACCAAGTTCAGTGAATGCCGAAC | 1.51 | 0.706 | 0.621 | 0.703 | 0.383 | 0.98 | 0.603 | 2.26
14 | TCATATAGGTAAATGCTAGGTGAAAGTGCGATCT | 0.752 | 0.609 | 0.488 | 1.55 | 1 | 1.64 | 0.475 | 0.485
15 | ATATGTAGGTTAGCTAGGGTCATTCAGACTAGGC | 3.17 | 3.33 | 2.68 | 1.24 | 3.71 | 5 | 2.64 | 3.63
16 | AAATGTAGGTTATCGGGTCATTCAGTTTGCGCAT | 3.09 | 3.27 | 2.33 | 1.88 | 3.42 | 3.41 | 2.84 | 4
17 | ACAGACAGTTGAGTGAAGGTAACTCAGCTGGACG | -0.475 | 0.0376 | 0.211 | -0.165 | 0.132 | 0.662 | -0.514 | -0.463
18 | ATACCAAGGTGATCGTGGGGTCGTTGATACTAAC | 1.69 | 2.14 | 0.593 | 0.817 | 2.34 | 3.15 | 1.93 | 2.92
19 | ATCGAAAGGTCGTGAGGTGAGTGTACAGAAAGGC | 3.06 | 4.52 | 4.11 | 1.26 | 5.06 | 3.48 | 1.71 | 1.41

Row | Sequence | PBM binding z-score [1] | PBM binding z-score [2] | PBM binding z-score [3] | PBM binding z-score [4] | PBM binding z-score [5] | PBM binding z-score [6] | PBM binding z-score [7] | PBM binding z-score [8]
20 | GCTTACGGGTCAAAGATTATAGCATGAATAGAAT | 2.21 | 4.65 | 4.34 | 2.38 | 5.43 | 2.21 | -0.519 | 0.811
21 | TATACAGGGTCAAAGGCCAGCGTACGAATGTCGA | 3.48 | 5.75 | 4.83 | 2.96 | 7.31 | 3.54 | 0.731 | 2.16
22 | CGCGAAAGGTCGTGCTCAGGTGAGTATACCAAAC | 3.1 | 5.55 | 4.27 | 2.19 | 5.98 | 4.17 | 1.26 | 1.18
23 | CGTCTAAGGTCAGAGAGGTCAGTGAATGCCGAGT | 5.36 | 6.8 | 7.77 | 3.83 | 6.37 | 4.66 | 3.81 | 5.7
24 | GCAGACAGGTGAAACGCAAGTAACTCAGGGTGGC | -0.222 | 0.227 | 0.311 | -0.514 | 0.606 | 0.23 | -0.701 | -0.62
25 | CAAACTAGGTCACGAAAGATCAAAGTCGAATGAC | 3.2 | 4.8 | 5.53 | 1.99 | 4.09 | 3.49 | 1.43 | 0.583
26 | TGAATGAGGTTATAAGATCAGGGAACGTTGCAAA | 0.0745 | 1.3 | 0.836 | 0.756 | 1.86 | 1.71 | -0.0262 | 0.362
27 | TAGCCAAGGTCATGGGCCAGTATACCACGCGAAC | 4.04 | 6.18 | 6.1 | 1.93 | 6.11 | 3.89 | 2.68 | 2.65
28 | CCTACTGGGCCAAAGGTCATTGGTTCCAATGCTC | 4.8 | 5.8 | 4.77 | 0.919 | 6.11 | 3.37 | 0.894 | 2.85
29 | CCTGCTAGGTCACGGTCAGCTAATCTACAGTATG | 3.98 | 5.01 | 6.09 | 2.08 | 4.15 | 3.35 | 2.35 | 0.444
30 | CCTTACGGTTCAAGGTTATAGCACGGGTGGTACG | 1.39 | 1.69 | 1.21 | 2.6 | 2.38 | 2.15 | 1.41 | 3.31
31 | GCATATAGGTAATACAAGGGGAAAGTCCGATTGT | -0.0469 | 0.247 | 0.368 | 0.734 | 0.3 | 1.94 | -0.473 | 0.0263
32 | TGAATGAGGTTTTAAGATCAGGGAACGTTGCAAA | -0.344 | -0.157 | -0.0698 | -0.731 | -0.145 | 0.308 | -0.308 | -0.172
33 | ATCTCTAGTTAAAGATAGTTCAGTGAATGCAAAT | 1.14 | 0.636 | 0.66 | 0.396 | 0.579 | 0.486 | 0.212 | 0.858
34 | CCTTACGGGTCACTCCAGGCTATAGCATCGGAGT | 2.51 | 4.03 | 4.09 | 0.95 | 4.01 | 4.23 | -0.482 | 0.841
35 | GGAACGAGGGCATTCGAGTTGGTAGCATGGCGAT | 0.543 | 0.787 | 0.965 | 2.93 | 0.508 | 1.87 | -0.702 | 2.2
36 | CCGACTGGGGCACAAAGGTTACCATACCATCCGG | 2.64 | 2.34 | 1.92 | -0.678 | 2.52 | 1.51 | 0.0239 | 0.375
37 | AGTCGAAGTTCAGGACGAGGTAACGTAAAGCACG | 1.36 | 2.55 | 1.89 | 1.42 | 1.28 | 3.25 | 1.62 | 0.996
38 | ACTAGTTGGTCAGCTGAGATCACACACAATTCGG | 0.406 | 0.638 | 0.88 | 0.396 | 0.449 | 0.991 | -0.107 | -0.0701

Row | Sequence | PBM binding z-score [1] | PBM binding z-score [2] | PBM binding z-score [3] | PBM binding z-score [4] | PBM binding z-score [5] | PBM binding z-score [6] | PBM binding z-score [7] | PBM binding z-score [8]
39 | TAGCCTAGGTCATGTGCCAGTATACCACGCGAAC | 2.84 | 3.83 | 4.32 | 1.26 | 3.14 | 2.91 | 1.55 | 0.739
40 | CCGACTGGGCCAGAAAGGTTACCATACCATCCGG | 1.97 | 1.28 | 0.921 | -0.772 | 1.58 | 1.04 | -0.354 | 0.0109
41 | ACTAGCAGGCCAAGTTTGGGTCAATCAAACAAAG | 2.11 | 2.43 | 1.43 | -0.255 | 0.858 | 2.25 | 0.6 | 0.00979
42 | TCGAGTAGGTTAGTCTGGGCATTCAGCCAACATA | -0.367 | -0.389 | -0.417 | -0.133 | -0.273 | 0.0539 | -0.454 | -0.466
43 | CATACGGGGTCAGCTAGGCCAGAGTAGGGACGGC | 4 | 6.37 | 6.46 | 3.01 | 7.61 | 3.98 | 1.61 | 3.27
44 | ATATCTAGGTAACAAGTTCAGTGAAAGAGAGGAC | 1.93 | 1.25 | 1.51 | 1.36 | 1.03 | 1.49 | 0.951 | 2.85
45 | TCGCGGAGGACACGAAGGTCAGAGCTTTCCAGAG | 3.67 | 3.06 | 3.52 | 0.372 | 1.64 | 2.62 | 0.443 | 1.19
46 | GCGATTGGGGCAAAGCAGGTTACCATAAGGTTGG | 1.1 | 0.454 | 0.635 | 0.0691 | 0.619 | 3.01 | 0.281 | 0.0482
47 | AGAATGAGGTTAAGATCCGGGAAACAGAATACAT | 0.774 | 2.06 | 1.4 | 0.76 | 2.46 | 2.37 | 0.603 | 0.257
48 | CCTGCTAGGTCAATGTTCAGCTAAAGCAGCTCGC | 2.69 | 3.48 | 4.07 | 1.93 | 1.91 | 2.34 | 0.628 | 0.0912
49 | CCTACTGGGCCACGGAAGGTCATTGATTCAGTGA | 3.78 | 2.93 | 2.38 | -0.515 | 2.57 | 3.67 | 0.727 | 1.2
50 | ACTAGAAGGCCAAGTTTGGGTCACTCAAACAAAG | 2.88 | 3.27 | 2.36 | 0.0906 | 1.29 | 3 | 1.32 | 0.626
51 | AGAACGATGGCACGCTGAGTTGATAGCAGAGTAG | -0.907 | -0.162 | -0.0451 | -0.483 | -0.397 | -0.632 | -1.01 | -0.128
52 | CCGAGGAGGTTATGGGGCATTCAGGCAACGGTGA | 1.31 | 1.42 | 0.885 | 0.0755 | 1.95 | 1.25 | 0.438 | 0.25
53 | CCTACTGGGCCGAAAAGGTCATTGATGCCGATAA | 4.31 | 4.56 | 3.89 | 0.386 | 4.95 | 3 | 0.639 | 2.13
54 | ATCGAAGGGTCGAGGTGAGTATAGAGAAAGGGAA | 1.75 | 2.29 | 2.48 | 0.466 | 2.29 | 2.17 | 0.731 | 0.278
55 | TCTTGTAGATCAATAGAGGTTAAGTAAGTGCGCT | 1.37 | 0.902 | 0.6 | 0.824 | 1.49 | 3.1 | -0.295 | 0.563
56 | TCGACTAGGTTACCAATGGGGCATTCAGCTTTCT | 1.02 | 1.16 | 0.432 | 1.07 | 0.661 | 0.557 | 0.42 | -0.0453
